Measured values reported in ChEMBL document CHEMBL4513216, “Probing the Open Global Health Chemical Diversity Library for Multistage-Active Starting Points for Next-Generation Antimalarials” (ACS Infect Dis, 2020).
The campaign covered roughly 65,000 compounds. About 2,100 (3.2%) showed an effect of 50% or more. The median lay at about -52%. The entries come from a sample that favours strong results as a whole.

These compounds were tested on Plasmodium falciparum (assay: Screen against P. falciparum Asexual Blood Stage (ABS), at 5uM). Conditions: tested at 5 uM.
Type: functional, Dd2

Structure (SMILES)	INHIBITION [%]
CC(C)OCCNC1(c2ccc(F)cc2)CCOCC1	34.8
Cc1cc(C)n(C2CN(CC(O)c3cc(F)ccc3F)C2)n1 (stereo unspecified)	84.7
CC(Cn1cccn1)NCC(=O)NC1CCOCC1 (stereo unspecified)	-32.4
CNC(=O)[C@H]1C[C@@H]2CN(C(=O)c3cncc(C)c3)C[C@@H]2N1C	-93.3
CN(c1ncccc1C#N)C1CCN(CCc2ccncc2)CC1	30.8
CC(C)=CCN1C[C@@H]2CC[C@H]1CN(Cc1cc(=O)[nH]c(=O)[nH]1)C2	4.88
C=Cc1cccc(CN2C[C@@H](CN(C)CC)[C@@H](CO)C2)c1	87.6
CN(C)C(=O)COC[C@@]12CCC[C@@H]1CNC2	-23.4
Cc1nc(=O)c(CC(=O)N2C[C@H]3CC[C@@H](C2)N(CC2CCC2)C3)c[nH]1	-30
Cc1c(CN2CCCC(C(=O)c3ccccc3)C2)cc(C#N)n1C (stereo unspecified)	44.6
FC(F)Oc1ccccc1CN1CCCC(c2nccn2CC2CC2)C1 (stereo unspecified)	86.4
c1cc(NC2CC3(CCN(Cc4cc[nH]n4)C3)C2)ncn1 (stereo unspecified)	-152
c1cnc(N2C[C@H]3CC[C@@H](C2)N(Cc2ccsc2)C3)nc1	-21
COc1ccc(C(=O)C2CCCN(Cc3ccccc3O)C2)c(OC)c1 (stereo unspecified)	-55.9
Cn1ncc2c(NC3CN4CCC3CC4)nc(-c3ccncc3)nc21 (stereo unspecified)	0.572
COCCn1ccnc1CN(Cc1ccccn1)Cc1sccc1C	92.9
CCn1cc(CN2CCCN(C(=O)Cc3cccs3)CC2)cn1	-85.9
CCS(=O)(=O)N1CCc2c(COC)cncc2C1	-61.4
Cc1csc(CN2CC[C@H]3C[C@H](C)O[C@@H]3C2)n1	-59.9
Cc1nocc1C(=O)N1CCOC2(COCCN(CC3CC3)C2)C1 (stereo unspecified)	-103
Cc1ccsc1CN(CCCN(C)C)Cc1ccccn1	77.9
COCc1cncc2c1CCN(Cc1cccs1)C2	-1.55

Structure (SMILES)	INHIBITION [%]
CCn1ccnc1CN(C)C1CCCN(CCc2ccccc2)C1 (stereo unspecified)	77.1
Cc1nc(CN(C)C)cc(N2CCCC(COc3ccc(F)cc3)C2)n1 (stereo unspecified)	86.4
Cc1ncc(CN(C)C2CCCN(CCc3ccccc3)C2)n1C (stereo unspecified)	90
CC(C)N1CCCC1c1nc(N(C)C)ncc1I (stereo unspecified)	70.7
Cc1cnc(N2CCOC3(CCCN(C)C3)C2)nc1 (stereo unspecified)	14.9
O=C(COc1cccc(F)c1)N1C[C@@H](O)[C@H](N2CCOCC2)C1	-17.5
CCc1nccn1CCNC1CCN(c2nc3ccc(Cl)cc3s2)CC1	85.7
Clc1cccc(N[C@H]2CCCN[C@H]2Cc2ccccc2)c1	92.8
Cc1nc(CN2CCOCC3(CCN(c4ccccn4)C3)C2)cs1 (stereo unspecified)	0.814
CCc1ncc(CN2CCC3(CCCN(CC4CCC4)C3)C2)cn1 (stereo unspecified)	8.28
COc1ccc(C(=O)C2CCCN(CCc3ccccc3)C2)c(OC)c1 (stereo unspecified)	71.8
Cc1nc(C(=O)N[C@H]2COC[C@@H]2N2CCCCC2)cs1	-260
Cc1cc(CN2CCC(C3CCN(CCc4ccccc4)CC3)C2)[nH]n1 (stereo unspecified)	93.5
O=C1[C@H]2CN(CC3CC3)C[C@H]2CN1c1ccsc1	-60.4
COc1ccccc1CC(=O)N(CCN1CCOCC1)Cc1ccco1	-29.3
Cc1ccc(CN2C[C@@H]3CCCO[C@@H]3[C@H](N(C)Cc3ccco3)C2)s1	74.2
CCc1c(C)sc2ncnc(N3CC[C@@H](N4CCC(O)CC4)[C@H](O)C3)c12	75.5
Cc1noc(C)c1CN1C[C@H]2CN(Cc3cccc(F)c3)C[C@H]2C1	55.4
O=C([C@@H]1C[C@@H]2CCN(Cc3ccccn3)C[C@H]2O1)N1CCCO1	-36.6
Cc1cccnc1CC(C)NC1CCSCC1 (stereo unspecified)	23.6
CSc1ncc(CN2C[C@@H]3CC[C@H]2CN(C2CCOCC2)C3)cn1	-18.2
CN1CC=C(c2noc(CCC(=O)N3CCCC3)n2)CC1	-71.4

Structure (SMILES)	INHIBITION [%]
Cn1ccnc1C(O)(CCNCc1ccc(Cl)o1)C(F)(F)F (stereo unspecified)	71.1
Cc1noc(C)c1CN1C(=O)[C@@H]2CC[C@H]1CN(Cc1nccs1)C2	-122
CN(Cc1cncnc1)[C@H]1CN(Cc2ccco2)[C@@H]2CCCO[C@@H]21	-96.6
Cc1cnc(N2CCCC3(CCCN3CC(=O)N(C)C)C2)nc1 (stereo unspecified)	-98.2
Cc1ccnc(NC(=O)c2[nH]nc(C(C)C)c2Br)c1	73.7
c1ccc(CN2C[C@@H]3OCCN(c4ncccn4)[C@@H]3C2)nc1	-56.2
COc1ncc(CN2CCC3(CCCN(CC4CCC4)C3)C2)cn1 (stereo unspecified)	-57.4
CCOc1ccc(CNCCCn2ccnc2)cc1Cl	87.7
O[C@@]1(c2ccccn2)CC[C@H]2CN(Cc3ccccn3)C[C@H]21	-89.9
CCOCCN(C)C(=O)Nc1cccc2c1CCN(CC)C2	-88.7
Cc1ccc(CN2CCO[C@@H]3[C@@H](OCc4cccnc4)CC[C@@H]32)o1	-89.9
O=C1CO[C@H]2CN(C3CCOCC3)C[C@H]2N1Cc1ccccn1	-104
O=C1CCC2(CCN(Cc3ccc(F)cc3)CC2)N1CCN1CCCC1	84.6
CCN(CC1CCCN(CCc2cccc(OC)c2)C1)C(=O)CN(C)C (stereo unspecified)	83.3
O=C(c1ccccc1)C1CCN(Cc2cc3c(cc2O)CCC3)CC1	90.1
COc1cccc(CC(C)NCC(=O)Nc2ccccc2C)c1 (stereo unspecified)	-75
Cc1noc(CN2CC=C(c3c[nH]c4ncccc34)CC2)n1	-31.2
c1cncc(NCCNC2CCCNC2)c1 (stereo unspecified)	-1.26
c1cc(CN2CCO[C@@H]3CNC[C@@H]32)co1	-38.2
Cc1nc(NCc2ccco2)nc2c1COCC21CCNC1 (stereo unspecified)	21.7
CC(Cn1cncn1)NCc1ccc2nonc2c1 (stereo unspecified)	-92.4
Cc1cccc(CN2C[C@H]3CCC[C@@]3(COCc3csc(C)n3)C2)n1	82
